Assay [1] in a line: qHTS assay to identify small molecule antagonists of the sonic hedgehog signaling (Shh) pathway (AID 1259369; calls by dose curve; further: nearly all actives have a fitted effect of over 45% in size). The method in brief:
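Conditioned medium drives Shh signalling in 3T3Gli1-Luc cells; compounds in DMSO co-applied, 24hr at 37 C, then luciferase luminescence.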
(In qHTS, concentration-response curves come from the screen itself.)

For assay [2], the target named is Estrogen receptor beta (Homo sapiens) (UniProt Q92731). In words: qHTS assay to identify small molecule agonists of the estrogen receptor beta (ER-beta) signaling pathway (AID 1259377; active means well fitted activation curve with a large enough effect in the signal ratio in the repeat runs, not every such curve was filed as active; the % refers to the signal ratio). The method in brief: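 HEK293T ER-beta-UAS-bla; 2% charcoal-stripped FBS; cells pre-incubated 6 hr, compound 16 hr, 37C/5% CO2; LiveBLAzer B/G FRET substrate 2 h RT; fluorescence intensity read.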
Sequence of Estrogen receptor beta (Homo sapiens) (Q92731 whole entry, looked up): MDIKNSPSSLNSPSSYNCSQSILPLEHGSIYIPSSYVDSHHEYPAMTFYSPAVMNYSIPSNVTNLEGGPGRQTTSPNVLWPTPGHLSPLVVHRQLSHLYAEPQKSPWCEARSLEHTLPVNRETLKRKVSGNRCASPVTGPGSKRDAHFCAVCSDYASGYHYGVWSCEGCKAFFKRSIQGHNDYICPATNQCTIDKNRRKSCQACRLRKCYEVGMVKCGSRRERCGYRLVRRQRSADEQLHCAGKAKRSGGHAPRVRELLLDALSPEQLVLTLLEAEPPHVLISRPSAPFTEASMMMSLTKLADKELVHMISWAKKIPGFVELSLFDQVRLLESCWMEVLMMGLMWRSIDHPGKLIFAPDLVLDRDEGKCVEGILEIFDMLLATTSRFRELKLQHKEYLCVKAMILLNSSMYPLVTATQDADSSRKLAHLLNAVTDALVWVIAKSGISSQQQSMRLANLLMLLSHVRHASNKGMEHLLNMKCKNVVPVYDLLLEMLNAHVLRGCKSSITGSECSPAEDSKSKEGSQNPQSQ

Assay [3] shares this target. In words: qHTS assay to identify small molecule antagonists of the estrogen receptor beta (ER-beta) signaling pathway (AID 1259378; active means well fitted inhibition curve with a large enough effect in the signal ratio in the repeat runs, not every such curve was filed as active; the % refers to the signal ratio; further: potency means the concentration at half of the fitted maximal effect). The method in brief:
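Antagonist mode: compounds added to beta-lactamase reporter HEK293T ER-beta-UAS cells stimulated with E2 (1nM final), 16 hr at 37C. LiveBLAzer B/G FRET substrate, 2 hours room temperature, fluorescence read-out.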

Assay [4] can be described thus: qHTS assay to identify small molecule agonists of the androgen receptor (AR) signaling pathway in the presence of an antagonist - cell viability counter screen (AID 1259379).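 Further: MDA-kb2 human breast cancer cells carrying an MMTV luciferase reporter; series mostly up to about 92 µM; nearly all actives have a fitted effect of over 25% in size.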 The method in brief:
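A CellTiter-Fluor read-out measured viability of MDA-kb2 reporter cells (MMTV promoter with AR and GR response elements). Treatment: nilutamide 3.0uM final with compounds at 15 concentrations, 16 hr, 37C, 0% CO2.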

The nature of assay [5]: qHTS assay to identify small molecule agonists of the estrogen receptor beta (ER-beta) signaling pathway - cell viability counter screen (AID 1259380). Further: nearly all actives have a fitted effect of over 30% in size. The procedure, abridged: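 Cells used were ER-beta-UAS-bla HEK293T in medium with 2% charcoal-stripped FBS. They were treated for 16 hr at 37C. Viability came from CellTiter-Glo luminescence.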
Assay [6] can be described thus: qHTS assay to identify small molecule antagonists of the estrogen receptor beta (ER-beta) signaling pathway - cell viability counter screen (AID 1259382). Further: series mostly up to about 92 µM; nearly all actives have a fitted effect of over 55% in size. The procedure, abridged:
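Agonist-stimulated (1nM E2) ER-beta-UAS-bla HEK293T cells are incubated with library compounds for 16 hr at 37C. Cell viability is then assessed in the reporter-assay wells by adding CellTiter-Glo and reading luminescence after 30 min.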

Assay [7] concerns the target Estrogen receptor (Homo sapiens) (UniProt P03372). In words: qHTS assay to identify small molecule agonists of the estrogen receptor alpha (ER-alpha) signaling pathway in the presence of an antagonist (AID 1259383; calls by dose curve; further: top concentration of the series differs between compounds; nearly all actives have a fitted effect of over 15% in size). The method in brief:
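Using VM7Luc4E2 cells seeded 24hr before treatment, antagonist ICI-182,780 (10.0nM final) was added, followed by compounds at 15 concentrations. Plates incubated 22hr; ONE-Glo luminescence quantified reporter activity.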

Assay [8] is described as follows: qHTS assay to identify small molecule agonists of the estrogen receptor alpha (ER-alpha) signaling pathway in the presence of an antagonist - cell viability counter screen (AID 1259386).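 Further: series mostly up to about 92 µM; cells exposed to compounds for 22 h at 37 °C before the viability read; nearly all actives have a fitted effect of over 30% in size.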 The method in brief: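 ICI-182,780 at 10.0nM final accompanies the compound titration (15 concentrations, 22hr, 37C) on VM7Luc4E2 cells. The CellTiter-Fluor fluorescence readout runs in the same wells as the luciferase assay.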

The target in assay [9] is Progesterone receptor (Homo sapiens) (UniProt P06401). In words: qHTS assay to identify small molecule agonists of the progesterone receptor (PR) signaling pathway (AID 1346784; calls by dose curve; further: nearly all actives have a fitted effect of over 30% in size). The method in brief: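 Beta-lactamase reporter read-out: after 16 hr compound treatment at 37C and a further 2 hr at room temperature with LiveBLAzer B/G FRET substrate, fluorescence was measured in PR-UAS-bla HEK 293T cells grown in 2% charcoal-stripped serum.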
Sequence of Progesterone receptor (Homo sapiens) (P06401 whole entry, looked up): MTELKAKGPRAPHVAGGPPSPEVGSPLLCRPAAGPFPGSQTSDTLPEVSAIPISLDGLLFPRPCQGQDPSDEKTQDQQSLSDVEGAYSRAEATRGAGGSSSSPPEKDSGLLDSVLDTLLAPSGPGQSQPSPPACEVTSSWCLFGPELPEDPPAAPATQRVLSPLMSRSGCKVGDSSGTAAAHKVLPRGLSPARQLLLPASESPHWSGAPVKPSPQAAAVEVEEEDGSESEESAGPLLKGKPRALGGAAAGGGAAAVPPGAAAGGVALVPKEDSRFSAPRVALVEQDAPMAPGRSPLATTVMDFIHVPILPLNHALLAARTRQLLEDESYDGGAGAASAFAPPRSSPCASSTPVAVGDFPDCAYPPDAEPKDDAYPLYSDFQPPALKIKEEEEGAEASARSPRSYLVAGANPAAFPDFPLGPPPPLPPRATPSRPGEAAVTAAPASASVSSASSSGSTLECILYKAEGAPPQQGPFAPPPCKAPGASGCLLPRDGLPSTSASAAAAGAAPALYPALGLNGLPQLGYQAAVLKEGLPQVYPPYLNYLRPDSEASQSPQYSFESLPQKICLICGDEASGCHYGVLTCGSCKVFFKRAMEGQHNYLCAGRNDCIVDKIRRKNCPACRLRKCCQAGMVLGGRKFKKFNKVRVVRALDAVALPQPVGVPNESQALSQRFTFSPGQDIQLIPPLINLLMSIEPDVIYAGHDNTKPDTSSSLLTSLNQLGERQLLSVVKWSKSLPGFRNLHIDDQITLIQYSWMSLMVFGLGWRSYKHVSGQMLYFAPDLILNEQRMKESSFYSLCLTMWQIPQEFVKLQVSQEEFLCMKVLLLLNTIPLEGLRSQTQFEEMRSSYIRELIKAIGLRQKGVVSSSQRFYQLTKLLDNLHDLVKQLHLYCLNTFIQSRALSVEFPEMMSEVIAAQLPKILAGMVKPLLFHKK

Assay [10] has the same target. Description: qHTS assay to identify small molecule antagonists of the progesterone receptor (PR) signaling pathway (AID 1346795; active means well fitted inhibition curve with a large enough effect in the signal ratio in the repeat runs, not every such curve was filed as active; the % refers to the signal ratio; further: potency means the concentration at half of the fitted maximal effect). The procedure, abridged:
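Read-out is fluorescence from the LiveBLAzer B/G FRET substrate, cleaved by a UAS-controlled beta-lactamase in PR-UAS-bla HEK293T cells after 16 hr exposure to compound plus 1 nM promegestone (final), followed by 2 hr at room temperature.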

A short description of assay [11]: qHTS assay to identify small molecule antagonists of the progesterone receptor (PR) signaling pathway - cell viability counter screen (AID 1346798). Further: series mostly up to about 92 µM; nearly all actives have a fitted effect of over 50% in size. The method in brief: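 HEK293T PR-UAS-bla, 2% charcoal-stripped FBS; 4 hr pre-plate; cpd + R5020, 16 h 37C; LiveBLAzer read first; then CellTiter-Glo 30 min RT, luminescence.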
The nature of assay [12]: qHTS assay to identify small molecule agonists of the progesterone receptor (PR) signaling pathway - cell viability counter screen (AID 1346799; calls by dose curve; further: nearly all actives have a fitted effect of over 45% in size). The procedure, abridged: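 Luminescence from CellTiter-Glo, added after the beta-lactamase FRET read in the same wells, gave cytotoxicity in PR-UAS-bla HEK293T cells treated with compounds for 16 hr at 37C.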
Assay [13] is described as follows: qHTS assay to identify small molecule agonists of the TGF-beta/Smad signaling pathway - cell viability counter screen (AID 1346829). Further: top concentration of the series differs between compounds; nearly all actives have a fitted effect of over 45% in size. The method in brief:
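SBE-bla HEK 293T cells plated overnight, compound exposure 5 hr at 37 C. Viability read in the same wells by CellTiter-Glo luminescence after 30 min at room temperature, following the beta-lactamase read.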

The nature of assay [14]: qHTS assay to identify small molecule agonists of the TGF-beta/Smad signaling pathway (AID 1346859; active means well fitted activation curve with a large enough effect in the signal ratio in the repeat runs, not every such curve was filed as active; the % refers to the signal ratio; further: series mostly up to about 77 µM). The procedure, abridged:
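SBE-bla HEK 293T, 4,000 cells/well, plated o/n; cpd in DMSO, 5 hr, 37 C/5% CO2; B/G FRET substrate 2 hr RT; ex 405, em 460/530 nm.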

A short description of assay [15]: qHTS assay to identify small molecule antagonists of the TGF-beta/Smad signaling pathway - cell viability counter screen (AID 1346824). Further: nearly all actives have a fitted effect of over 50% in size. The method in brief: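 Cytotoxicity counter-screen run in the same wells as the beta-lactamase Smad reporter read: CellTiter-Glo luminescence after 30 min at room temperature. HEK 293T SBE-bla cells had 5 hr compound exposure at 37 C with TGF-beta1 (0.25 ng/mL stock).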

Assay [16] addresses Thyrotropin-releasing hormone receptor (Homo sapiens) (UniProt P34981). In words: qHTS assay to identify small molecule antagonists of the thyrotropin-releasing hormone receptor (TRHR) signaling pathway (AID 1346877; active means well fitted inhibition curve with a large enough effect in the repeat runs, not every such curve was filed as active; further: series mostly up to about 51 µM). The method in brief:
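Screening used HEK293 cells engineered with TRHR, with a brief 5 min room-temperature compound exposure preceding addition of TRH to 1 nM. The read-out was kinetic calcium-dye fluorescence, concentration-response from 15 doses in triplicate.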

The target is the same in assay [17]. In words: qHTS assay to identify small molecule agonists of the thyrotropin-releasing hormone receptor (TRHR) signaling pathway (AID 1346891; calls by dose curve; further: series mostly up to about 58 µM). The procedure, abridged:
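Intracellular calcium rise, read as fluorescence every second for 3 min, served as the agonist signal in dye-loaded HEK293 cells expressing TRHR; each compound ran at 15 concentrations in triplicate.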

Assay [18] in a line: qHTS assay to identify small molecule agonists or antagonists of the thyroid stimulating hormone receptor (TSHR) signaling pathway - wild type cell line counter screen (AID 1259384; calls by dose curve). The procedure, abridged: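 Counter screen in untransfected Hek293: compounds (15-point titration, triplicate) plus phosphodiesterase inhibitor Ro20-1724 added after 18 h plating; 30 min RT. Intracellular cAMP via competitive d2/cryptate immunoassay, 1 h incubation.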

Assay [19] concerns the target Thyrotropin receptor (Homo sapiens) (UniProt P16473). Description: qHTS assay to identify small molecule antagonists of the thyroid stimulating hormone receptor (TSHR) signaling pathway (AID 1259385; calls by dose curve; further: nearly all actives have a fitted effect of over 20% in size). The method in brief:
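Antagonist mode: compound-treated TSHR-expressing HEK293 cells were stimulated with 1.5 ng/mL TSH (final) in presence of Ro20-1724 for 30 min at RT. HTRF cAMP detection after 1 h; each compound tested at 15 concentrations, triplicate.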

The target in assay [20] is Androgen receptor (Homo sapiens) (UniProt P10275). Description: qHTS assay to identify small molecule agonists of the androgen receptor (AR) signaling pathway in the presence of an antagonist (AID 1259381; calls by dose curve; further: nearly all actives have a fitted effect of over 15% in size). The method in brief:
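Using human MDA-kb2 cells with an MMTV promoter–luciferase construct (AR and GR response elements), agonist activity is scored under 3.0uM nilutamide (final) co-treatment; 16hr incubation, 37C, luminescence readout via ONE-Glo.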

Unmarked numbers belong to inactive results. Inconclusive results are not listed. The source made the active and inactive calls. Unless noted, the call rests on the fitted dose curve; in most records, active means well fitted curve in the direction sought with a large enough effect in the repeat runs; inconclusive means weak or mixed curves; inactive means no such curve, though single readings can be large; an effect the other way counts as inactive or inconclusive.

Sequence of Estrogen receptor (Homo sapiens) (P03372 whole entry, looked up): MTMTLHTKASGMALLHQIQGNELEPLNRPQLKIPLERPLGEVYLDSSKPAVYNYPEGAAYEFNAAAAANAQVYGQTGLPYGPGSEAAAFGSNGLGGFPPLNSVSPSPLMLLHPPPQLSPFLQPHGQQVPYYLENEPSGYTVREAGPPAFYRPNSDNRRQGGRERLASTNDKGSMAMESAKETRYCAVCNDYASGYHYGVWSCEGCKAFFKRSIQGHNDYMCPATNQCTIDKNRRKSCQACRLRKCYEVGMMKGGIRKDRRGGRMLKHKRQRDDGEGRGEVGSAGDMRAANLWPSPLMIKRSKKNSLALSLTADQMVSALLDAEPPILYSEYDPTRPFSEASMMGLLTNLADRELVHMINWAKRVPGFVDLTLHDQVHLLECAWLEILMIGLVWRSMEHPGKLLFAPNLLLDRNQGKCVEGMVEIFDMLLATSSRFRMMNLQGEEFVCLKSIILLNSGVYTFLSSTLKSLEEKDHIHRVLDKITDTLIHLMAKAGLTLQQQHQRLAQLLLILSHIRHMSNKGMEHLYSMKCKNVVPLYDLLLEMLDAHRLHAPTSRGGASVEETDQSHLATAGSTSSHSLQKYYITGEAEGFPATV
Sequence of Thyrotropin receptor (Homo sapiens) (P16473 whole entry, looked up): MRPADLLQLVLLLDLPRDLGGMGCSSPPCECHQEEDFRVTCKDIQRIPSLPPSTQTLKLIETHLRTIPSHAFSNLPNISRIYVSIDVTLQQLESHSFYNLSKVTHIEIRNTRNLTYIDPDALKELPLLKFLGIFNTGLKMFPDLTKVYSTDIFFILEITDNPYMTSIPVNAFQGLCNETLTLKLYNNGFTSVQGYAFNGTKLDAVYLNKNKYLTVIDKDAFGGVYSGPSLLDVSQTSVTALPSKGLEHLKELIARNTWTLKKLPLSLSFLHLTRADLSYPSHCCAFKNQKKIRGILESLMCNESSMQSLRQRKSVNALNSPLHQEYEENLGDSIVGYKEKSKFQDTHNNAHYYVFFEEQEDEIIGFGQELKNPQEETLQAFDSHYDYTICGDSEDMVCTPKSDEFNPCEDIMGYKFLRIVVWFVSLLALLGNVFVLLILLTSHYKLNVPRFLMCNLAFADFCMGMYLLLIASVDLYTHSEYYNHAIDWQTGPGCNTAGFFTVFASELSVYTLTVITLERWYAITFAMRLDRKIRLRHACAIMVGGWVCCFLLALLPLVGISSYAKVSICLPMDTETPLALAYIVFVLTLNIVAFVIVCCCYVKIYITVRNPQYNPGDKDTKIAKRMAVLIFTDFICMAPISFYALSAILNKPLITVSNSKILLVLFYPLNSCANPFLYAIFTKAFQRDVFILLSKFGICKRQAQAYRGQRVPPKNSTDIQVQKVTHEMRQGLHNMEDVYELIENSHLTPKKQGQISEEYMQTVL
Sequence of Thyrotropin-releasing hormone receptor (Homo sapiens) (P34981 whole entry, looked up): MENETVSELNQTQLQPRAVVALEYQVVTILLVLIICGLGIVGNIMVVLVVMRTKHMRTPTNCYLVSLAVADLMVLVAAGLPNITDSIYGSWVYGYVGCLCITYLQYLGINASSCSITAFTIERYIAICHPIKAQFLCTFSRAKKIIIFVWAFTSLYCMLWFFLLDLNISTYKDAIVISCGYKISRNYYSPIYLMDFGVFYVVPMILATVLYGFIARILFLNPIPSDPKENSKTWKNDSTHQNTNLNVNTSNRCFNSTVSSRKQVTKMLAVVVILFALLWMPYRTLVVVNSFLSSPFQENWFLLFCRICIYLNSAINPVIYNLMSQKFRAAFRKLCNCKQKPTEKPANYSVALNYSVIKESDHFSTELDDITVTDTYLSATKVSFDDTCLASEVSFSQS
Sequence of Androgen receptor (Homo sapiens) (P10275 whole entry, looked up): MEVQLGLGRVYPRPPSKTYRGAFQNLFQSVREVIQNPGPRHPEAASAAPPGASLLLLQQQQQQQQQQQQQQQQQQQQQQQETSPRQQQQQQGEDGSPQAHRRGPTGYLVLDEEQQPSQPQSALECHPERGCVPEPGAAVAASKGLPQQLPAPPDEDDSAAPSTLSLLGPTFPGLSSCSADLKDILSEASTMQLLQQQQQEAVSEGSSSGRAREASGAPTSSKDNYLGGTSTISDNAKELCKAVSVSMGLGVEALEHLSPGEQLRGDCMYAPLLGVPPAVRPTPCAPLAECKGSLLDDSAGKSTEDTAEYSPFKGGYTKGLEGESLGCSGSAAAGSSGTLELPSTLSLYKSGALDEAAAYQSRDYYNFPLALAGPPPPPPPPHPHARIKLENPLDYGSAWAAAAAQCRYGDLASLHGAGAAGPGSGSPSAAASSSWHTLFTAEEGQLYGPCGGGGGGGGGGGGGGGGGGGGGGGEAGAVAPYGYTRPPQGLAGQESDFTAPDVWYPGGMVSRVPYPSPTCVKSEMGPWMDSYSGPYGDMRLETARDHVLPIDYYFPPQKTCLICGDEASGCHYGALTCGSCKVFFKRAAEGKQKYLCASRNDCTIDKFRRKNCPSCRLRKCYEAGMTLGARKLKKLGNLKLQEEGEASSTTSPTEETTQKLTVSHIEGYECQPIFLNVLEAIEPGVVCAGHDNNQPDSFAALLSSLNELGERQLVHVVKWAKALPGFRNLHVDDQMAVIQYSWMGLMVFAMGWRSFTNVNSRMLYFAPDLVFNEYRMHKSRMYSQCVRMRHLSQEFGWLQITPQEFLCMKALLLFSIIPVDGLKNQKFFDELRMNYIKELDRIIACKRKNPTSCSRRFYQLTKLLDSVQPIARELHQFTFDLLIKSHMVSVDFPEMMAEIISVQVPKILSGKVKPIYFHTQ

As to `CCOC(=O)CC(=O)c1cc(F)c(Cl)nc1Cl`, the Potency result in assay [1], in assay [2], in [3], in assay [4], in assay [5] and in assay [6] was “inactive” throughout. The Potency entry in [7], in assay [8], in assay [10], in assay [11], in assay [12] and in [13] was “inactive” in each case. Further, the molecule was called inactive in assay [9] and in assay [14].
With `Cc1ccccn1`, the Potency result in [1], in [2], in assay [3], in assay [4], in assay [5] and in [6] was “inactive” in each case. The Potency result in assay [8], in assay [10], in [11], in assay [12], in [15] and in assay [13] was “inactive” in each case. In addition, the Potency entry in assay [17] was “inactive”. The result in [9], in assay [14] and in assay [16] was inactive.
Consider `S=C(S)NCCNC(=S)S`, for which the Potency result in assay [1], in [2], in assay [3], in assay [4], in assay [5] and in assay [6] was “inactive” in each case. Also, the Potency result in assay [18], in assay [19], in [8], in [10], in assay [11] and in [12] was “inactive” in each case. Moreover, the Potency result in assay [15] and in assay [13] was “inactive” throughout. Moreover, the molecule was called inactive in [9] and in assay [14].
For `CC(=O)N(O)CCCCCNC(=O)CCC(=O)N(O)CCCCCNC(=O)CCC(=O)N(O)CCCCCN`, the Potency result in [1], in assay [2], in assay [3], in assay [4], in assay [5] and in [20] was “inactive” in each case. Moreover, the Potency result in [6], in assay [7], in assay [18], in assay [19], in assay [8] and in assay [10] was “inactive” throughout. For the same molecule, the Potency entry in [12], in assay [15], in assay [13] and in assay [17] was “inactive” in each case. Also, the molecule was called inactive in assay [9], in [14] and in assay [16].
In the case of `CCN(CC)C(C)=O`, the Potency entry in assay [1], in assay [2], in assay [3], in assay [4], in assay [5] and in [6] was “inactive” each time. For the same molecule, the Potency entry in assay [18], in assay [19], in assay [8], in [10], in [11] and in assay [12] was “inactive” throughout. For the same molecule, the Potency result in assay [15], in [13] and in assay [17] was “inactive” in each case. For the same molecule, the molecule was classed as inactive in assay [9], in assay [14] and in [16].
Turning to `CC(=O)N(CC(=O)N(C)C)c1ccccc1`, the Potency entry in assay [1], in [2], in assay [3], in assay [4], in [5] and in assay [6] was “inactive” in each case. The Potency entry in assay [7], in assay [18], in assay [19], in assay [8], in assay [10] and in assay [11] was “inactive” in each case. Moreover, the Potency entry in assay [12], in assay [15], in [13] and in assay [17] was “inactive” throughout. For the same molecule, the outcome in assay [9] and in assay [14] was inactive.
For the molecule `CC[C@H](C)[C@H](N)C(=O)O`, the Potency result in assay [1], in [2], in [3], in assay [4], in assay [5] and in assay [6] was “inactive” throughout. Further, the Potency result in assay [7], in [18], in [19], in assay [8], in [10] and in assay [11] was “inactive” throughout. Besides, the Potency entry in [12], in assay [15], in assay [13] and in [17] was “inactive” throughout. The outcome in assay [9], in [14] and in assay [16] was inactive.
Consider `Nc1cnn([C@@H]2O[C@H](CO)[C@@H](O)[C@H]2O)c(=O)n1`, for which the Potency result in [1], in [2], in [4], in [5], in [6] and in [7] was “inactive” in each case. For the same molecule, the Potency entry in assay [18], in assay [19], in [8], in [11], in assay [12] and in assay [15] was “inactive” each time. Further, the Potency entry in [13] and in assay [17] was “inactive” each time. Also, the Potency in assay [3] is 27.3 µM (active); in assay [10] it was 19.4 µM (active). Besides, the molecule was classed as inactive in assay [9], in assay [14] and in assay [16].

Source of the values: PubChem BioAssay (Tox21).
